Experiment [1] relates to Zika virus NS2B-NS3 protease (linked construct). Briefly: Primary screen NINDS Rhodamine qHTS for Zika virus inhibitors (AID 1347160). Note: nearly all actives have a fitted effect of over 55% in size. Note: potency is the fitted concentration of half-maximal effect. Summed up:
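Aprotinin served as in-plate control. Conditions: 25 nM linked NS2B-NS3, pH 8.0 Tris buffer, titrated compounds, 15 min preincubation and 15 min reaction with 1.5 microM Rhod110 substrate at room temperature.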

Experiment [2] is described as follows: HPAF-II Cancer Cell Toxicity qHTS against the NCATS CANVASS Library (AID 1347346). Note: series mostly up to about 38 µM; nearly all actives have a fitted effect of over 55% in size. Summed up: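 First, HPAF-II cells are plated (1000 cells/well) and held 4 h at 37 degrees C. Next, compounds are pin-transferred as an 11-point series. After 72 h, CellTiter-Glo is added and luminescence measured.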
For orientation: Quantitative high-throughput screening tests each substance at several concentrations.

The nature of experiment [3]: U-118MG Cancer Cell Toxicity qHTS against the NCATS CANVASS Library (AID 1347351). Note: series mostly up to about 38 µM. Summed up:
(§1)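 Following a 4 h pre-incubation of 1000 seeded cells, compounds were pinned in an 11-pnt dilution series and left for 72 h; viability then came from CellTiter-Glo.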

The nature of experiment [4]: COV-362 Cancer Cell Toxicity qHTS against the NCATS CANVASS Library (AID 1347352). Note: series mostly up to about 38 µM. Summed up:
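First, 1000 cells go into each well and rest for 4 hours. Next, an 11-point dilution range is pinned in. Plates then incubate 72 hours before CellTiter-Glo addition and luminescence reading.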

A short description of experiment [5]: HEK293 18hr Apoptosis Induction qHTS against the NCATS CANVASS Library (AID 1347357). Summed up: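 HEK293 cells (500 per well, DMEM with 10% FBS) were treated with natural products, incubated 18 hours at 37 degrees C, then caspase-3/7 activity was read by Caspase-Glo luminescence after 15 min at room temperature.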
Experiment [6] can be described thus: HPAF-II 12hr Apoptosis Induction qHTS against the NCATS CANVASS Library (AID 1347358). Summed up:
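Cells plated at 500 per well are dosed with compound and incubated 12 hours at 37 degrees C. Caspase-Glo 3/7 reagent is added and, after 15 min at room temperature, luminescence proportional to caspase activity is measured.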

Experiment [7] can be described thus: HEK293 24hr Apoptosis Induction qHTS against the NCATS CANVASS Library (AID 1347359). Put shortly: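 Caspase-3/7 activation measured as luminescence from the DEVD-based Caspase-Glo reagent, 15 min at room temperature, following 24-hour compound treatment of HEK293 cells.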
Experiment [8] can be described thus: HPAF-II 18hr Apoptosis Induction qHTS against the NCATS CANVASS Library (AID 1347360). Put shortly: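 HPAF-II cells (500/well, DMEM + 10% FBS) were exposed to compounds for 18 hours at 37 degrees C. Caspase-3/7 activity was then read by Caspase-Glo 3/7 luminescence after 15 min at room temperature.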
Experiment [9] in a line: HEK293 12hr Apoptosis Induction qHTS against the NCATS CANVASS Library (AID 1347361). Put shortly: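 Read-out: Caspase-Glo 3/7 luminescence (DEVD substrate), 15 min RT. Preceded by 12 h compound exposure of HEK293, 500 cells/well, 11-pt qHTS titration; doxorubicin titration as control.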
For experiment [10], the target named is Luciferin 4-monooxygenase (Photinus pyralis) (UniProt P08659). Briefly: Firefly luciferase counterscreen qHTS: Assay Interference Panel against the NCATS CANVASS Library (AID 1347363). Note: series mostly up to about 57 µM. Summed up:
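Luminescence inhibition readout: compounds (11-point qHTS) sat 15 min at room temperature with substrate mix (0.013 mM luciferin and ATP), then firefly luciferase was added and signal read 5 min later.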
For orientation: A counterscreen serves to expose hits that act by an unwanted route or on another target.

Experiment [11] in a line: MCF7 Cancer Cell Toxicity qHTS against the NCATS CANVASS Library (AID 1347369). Put shortly: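 MCF7, 500 cells/well; cpds 11-pt qHTS; 72 hr, 37C/5% CO2; CellTiterGlo ATP luminescence.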
Experiment [12] is described as follows: qHTS for ATAD5 Antagonist screened against the NCATS CANVASS Library (AID 1347370).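 Note: HEK293T cells carrying an ATAD5 luciferase reporter co-treated with 10 µM 5-fluorouridine; series mostly up to about 46 µM; nearly all actives have a fitted effect of over 65% in size.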 Summed up: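 Compounds (11-point) co-dosed with 10 µM 5-FUrd for 16 h at 37 °C onto HEK293T-ATAD5 luciferase reporter cells. Viability measured by CellTiter-Fluor fluorescence, then ATAD5 reporter signal by luminescence.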
The nature of experiment [13]: J3T Cancer Cell Toxicity qHTS against the NCATS CANVASS Library (AID 1347371). Put shortly:
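Luminescence from CellTiterGlo, reporting cellular ATP, serves as the viability measure after 72 hr compound treatment of J3T canine glioma cells seeded at 500 cells/well.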

The target in experiment [14] is Nuclear receptor subfamily 1 group I member 3 (Homo sapiens) (UniProt Q14994). The experiment can be described thus: qHTS for Constitutive Androstane Receptor (CAR) Antagonist screened against the NCATS CANVASS Library (AID 1347372).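 Note: cells stimulated with 50 nM CITCO agonist so inhibition reflects antagonism; series mostly up to about 46 µM.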 Summed up:
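Antagonist mode: compound added alongside 50 nM CITCO to HepG2-hCAR-CYP2B6 reporter cells, 24hr at 37C. Viability by CellTiter-Fluor fluorescence, then CAR-driven luciferase by ONE-Glo luminescence.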

A short description of experiment [15]: 10-beta competent E. coli microbial cell viability qHTS against the NCATS CANVASS Library (AID 1347376). Note: series mostly up to about 46 µM. Put shortly:
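Bacterial suspension diluted to 0.2 OD was dosed with compounds, 11-point series, then held overnight at 37C. BacTiter-Glo reagent was added, and after 20 min at room temperature ATP-dependent luminescence was measured.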

Experiment [16] can be described thus: qHTS for Inflammasome Signaling Inhibitors: IL-1-beta AlphaLISA screen against the NCATS CANVASS Library (AID 1347379).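 Note: human THP-1 cells primed with LPS then triggered with ATP.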 Put shortly:
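Secreted IL-1B from human THP-1 cells quantified by AlphaLISA 16 hr after compound addition (final up to 57.5 uM). A 1 hr compound pretreatment preceded inflammasome activation with 250 ng/mL LPS plus 1.25 mM ATP (final).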

Experiment [17] in a line: Inflammasome Signaling qHTS Counterscreen: IL-1-beta AlphaLISA counterscreen against the NCATS CANVASS Library (AID 1347381).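 Note: cell-free check with purified IL-1β in medium and no THP-1 cells; series mostly up to about 57 µM.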 Summed up: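 Purified IL-1-beta (4 pg/well) + compound, 11-pt conc. series; acceptor beads 6 ug/mL + biotin-Ab 0.6 nM final, 1 h RT; SA-donor 24 ug/ml final, 30 min dark RT; read ex 680/em 615.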
Experiment [18] can be described thus: Cytotoxicity qHTS for assessment of Hepg2 cells membrane integrity screened against the NCATS CANVASS Library (AID 1347387). Put shortly: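 Cells were seeded at 2000 per well and left overnight to attach. Compounds were pin-transferred to give 0.59 nM - 46 uM in an 11-point series and incubated 5 hr at 37C. CytoTox-ONE reagent was added and, after 10 min at room temperature, fluorescence (ex 560, em 590 nm) was read.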

A short description of experiment [19]: Vero-766 cells viability qHTS against the NCATS CANVASS Library: Counterscreen for Zika virus inhibition assay (AID 1347394). Note: series mostly up to about 46 µM; nearly all actives have a fitted effect of over 60% in size. Summed up:
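Uninfected Vero 766 (African green monkey) cells, 1000/well, attached overnight, then exposed 72 h at 37C to compounds (11-point qHTS). Viability read by CellTiter-Glo luminescence; media-only wells served as 100% inhibition.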

Experiment [20] can be described thus: OV-SAHO Cancer Cell Toxicity qHTS against the NCATS CANVASS Library (AID 1347348). Note: series mostly up to about 38 µM; nearly all actives have a fitted effect of over 55% in size. Summed up: as §1

Among the data in PubChem BioAssay (NCATS) are Potency and outcome values, retold here.

Unmarked numbers belong to inactive results. Inconclusive results are not listed. The source made the active and inactive calls. Calls come from the whole dose curve; as a rule, active = well fitted curve in the direction sought with a large enough effect; inconclusive = small, poorly fitted or top-dose-only effect, or another doubt; inactive = no such curve, though single readings can be large; an effect the other way counts as inactive or inconclusive. Numbered stars: 1 amine (or outer) side, 2 acyl side, 3 side chain; on linkers, the order of the positions; unused ones are H or OH. Square brackets hold non-standard residues; d marks the D form. Peptide text beside a SMILES is read from it. ξ: configuration not given here. X4 = O=C(C1CC2(c3ccc(O)cc3)c3ccccc3NC2N1[*:1])[*:2]; ξW = NC(Cc1c[nH]c2ccccc12)C(=O)O; ξY = NC(Cc1ccc(O)cc1)C(=O)O

Luciferin 4-monooxygenase (Photinus pyralis), sequence (P08659 whole entry, looked up): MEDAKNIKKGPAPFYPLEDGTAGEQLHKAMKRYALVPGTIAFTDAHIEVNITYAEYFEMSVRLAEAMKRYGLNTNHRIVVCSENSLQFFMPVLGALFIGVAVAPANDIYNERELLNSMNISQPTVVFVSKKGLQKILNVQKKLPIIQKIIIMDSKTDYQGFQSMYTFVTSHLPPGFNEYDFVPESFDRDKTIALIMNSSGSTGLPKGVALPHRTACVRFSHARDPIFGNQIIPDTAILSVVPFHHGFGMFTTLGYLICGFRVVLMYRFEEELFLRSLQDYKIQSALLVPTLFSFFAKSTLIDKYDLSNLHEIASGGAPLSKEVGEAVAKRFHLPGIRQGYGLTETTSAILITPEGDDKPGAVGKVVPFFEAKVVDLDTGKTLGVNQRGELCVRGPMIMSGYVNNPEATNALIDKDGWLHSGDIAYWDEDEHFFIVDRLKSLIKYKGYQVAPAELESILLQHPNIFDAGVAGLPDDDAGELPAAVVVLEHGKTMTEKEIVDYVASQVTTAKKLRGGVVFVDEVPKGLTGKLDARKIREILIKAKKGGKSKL
Nuclear receptor subfamily 1 group I member 3 (Homo sapiens), sequence (Q14994 whole entry, looked up): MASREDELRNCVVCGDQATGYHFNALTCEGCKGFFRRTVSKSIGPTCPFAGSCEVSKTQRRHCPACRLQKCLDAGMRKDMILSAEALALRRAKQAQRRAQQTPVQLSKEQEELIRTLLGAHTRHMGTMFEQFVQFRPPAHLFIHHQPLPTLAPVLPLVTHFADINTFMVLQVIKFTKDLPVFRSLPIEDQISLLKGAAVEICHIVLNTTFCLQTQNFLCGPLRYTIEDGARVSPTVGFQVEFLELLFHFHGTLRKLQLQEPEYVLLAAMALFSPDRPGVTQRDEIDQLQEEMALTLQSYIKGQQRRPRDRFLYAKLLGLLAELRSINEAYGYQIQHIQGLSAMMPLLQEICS

Take `CCCCCC[C@H](CCCCC[C@@H](O)C(N)=O)OC(=O)[C@@H]1CC=CN1C(=O)c1ccccc1O`: the Potency in [1] is 62.1 µM (active). Moreover, the Potency result in [2], in experiment [3], in experiment [4], in experiment [5], in [6] and in experiment [7] was “inactive” each time. Further, the Potency result in experiment [8], in experiment [9], in experiment [10], in experiment [11], in [12] and in experiment [13] was “inactive” each time. In addition, the Potency entry in [14], in experiment [16] and in experiment [19] was “inactive” in each case. In addition, the result in experiment [15], in experiment [17] and in [18] was inactive.
In the case of `C[C@@]12C[C@@H](C[C@H]3C(=O)O[C@@H](c4ccoc4)[C@H](OC(=O)c4ccccc4)[C@@H]31)OC2=O`, the Potency entry in experiment [1], in [2], in experiment [20], in experiment [3], in experiment [4] and in experiment [5] was “inactive” throughout. Further, the Potency result in [6], in experiment [7], in experiment [8], in [9], in experiment [10] and in experiment [11] was “inactive” each time. Besides, the Potency entry in experiment [12], in [13], in experiment [14] and in [16] was “inactive” in each case. In addition, the call in [15], in experiment [17] and in experiment [18] was inactive.
As to `CC1(C)CCC[C@]2(C)[C@@H]1CC[C@@]13C[C@@H](CC[C@H]12)C(C)(O)C3` (stereo partly drawn), the Potency in experiment [1] was 44 µM (active). Also, the Potency entry in experiment [2], in experiment [20], in experiment [3], in experiment [4], in [5] and in [6] was “inactive” each time. Also, the Potency entry in experiment [7], in experiment [8], in experiment [9], in experiment [10], in experiment [11] and in experiment [12] was “inactive” in each case. Moreover, the Potency result in experiment [13], in experiment [14], in experiment [16] and in experiment [19] was “inactive” each time. The molecule was classed as inactive in [15], in [17] and in experiment [18].
With `C[C@]12CC[C@]3(C1)[C@H](CC2=O)CC(OC(=O)c1ccccc1)[C@H]1[C@@](CO)(C(=O)O)CCC[C@@]13C` (stereo partly drawn), the Potency in experiment [1] was 49.3 µM (active). Moreover, the Potency entry in experiment [2], in [20], in experiment [3], in [4], in experiment [5] and in experiment [6] was “inactive” throughout. Further, the Potency result in experiment [7], in experiment [8], in experiment [9], in experiment [10], in experiment [11] and in experiment [12] was “inactive” throughout. Also, the Potency entry in experiment [13], in [14], in experiment [16] and in experiment [19] was “inactive” in each case. The outcome in experiment [15], in [17] and in experiment [18] was inactive.
In the case of `CC(=O)O[C@H]1CC[C@@]2(C)C(CC[C@]3(C)C2CC=C2C4CC(C)(C)CC[C@]4(C)CC[C@]23C)C1(C)C` (stereo partly drawn), the Potency result in experiment [1], in [2], in [20], in experiment [3], in [4] and in experiment [5] was “inactive” each time. Besides, the Potency result in experiment [6], in experiment [7], in [8], in experiment [9], in [10] and in [11] was “inactive” each time. Also, the Potency result in experiment [12], in [13], in [14], in [16] and in [19] was “inactive” in each case. Further, the molecule was classed as inactive in [15], in [17] and in [18].
In the case of `CC[C@H](C)[C@H](NC(=O)C(Cc1ccc(O)cc1)NC(=O)C(Cc1c[nH]c2ccccc12)NC(=O)[C@H](C)N)C(=O)N1C(C(=O)NC(Cc2ccc(O)cc2)C(=O)O)CC2(c3ccc(O)cc3)c3ccccc3NC12` (stereo partly drawn) (H-A[ξW][ξY]I[X4][ξY]-OH), the Potency in experiment [1] was 9.84 µM (active). In addition, the Potency entry in [2], in experiment [20], in [3], in [4], in experiment [5] and in experiment [6] was “inactive” in each case. Further, the Potency result in experiment [7], in experiment [8], in [9], in experiment [10], in [11] and in experiment [12] was “inactive” each time. Moreover, the Potency result in experiment [13], in experiment [14], in [16] and in experiment [19] was “inactive” in each case. In addition, the outcome in experiment [15], in [17] and in [18] was inactive.
